These results are taken from PubChem BioAssay (NCATS).

SMILES strings stand for the structures. Results filed as inconclusive are left out. Activity calls are given as the source filed them. The call rests on the fitted dose curve; in most records, active means well fitted inhibition curve with a large enough effect; inconclusive means small, poorly fitted or top-dose-only effect; inactive means flat fitted curve, though single readings scatter. Peptide text beside a SMILES is read from it.

Common to all, as to assay: qHTS profiling for inhibitors of Plasmodium falciparum proliferation (AID 504749); further: nearly all actives have a fitted effect of over 60% in size
Details in all cases: P. falciparum in erythrocytes, SYBR Green DNA, 72 h; series mostly up to 28.7 µM

In assay [1] the test system is CP329. The method, boiled down: (§1)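 P. falciparum-infected erythrocytes (0.3% parasitemia, 2.5% hematocrit) incubated with compound 72 h at 37 C, 5% CO2. Parasite DNA detected by SYBR Green after lysis, overnight at room temperature; normalised to 0.29 uM artemisinin and DMSO.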
For assay [2], the system named is CP335. The method, boiled down: as §1
The subject of assay [3] is DFO2036. The method, boiled down: as §1
Assay [4] has as its system DIV14. The method, boiled down:
as §1

Assay [5] relates to DIV17. The method, boiled down:
as §1

Assay [6] concerns DIV30. The procedure, abridged:
as §1

For assay [7], the system named is Dd2. The procedure, abridged: as §1
Assay [8] concerns ECU. The procedure, abridged: as §1
The subject of assay [9] is FAB9. The procedure, abridged: as §1
In assay [10] the test system is GB4. The method, boiled down: as §1
Potency means the concentration at half of the fitted maximal effect.

As for `CC1(C)S[C@@H]2[C@H](NC(=O)[C@@H](NC(=O)N3CCNC3=O)c3ccccc3)C(=O)N2[C@H]1C(=O)O`, the Potency entry in assay [1], in [2], in assay [3], in [4], in [5] and in [6] was “inactive” in each case. Besides, the Potency result in assay [7], in assay [8], in assay [9] and in [10] was “inactive” throughout.

Turning to `Nc1ncnc2c1ncn2[C@@H]1O[C@H](COP(=O)(O)OP(=O)(O)OP(=O)(O)O)[C@@H](O)[C@H]1O`, the Potency result in assay [1], in [2], in assay [3], in [4], in assay [5] and in [6] was “inactive” throughout. For the same compound, the Potency result in assay [7], in [8], in assay [9] and in assay [10] was “inactive” throughout.

As to `IC(I)I`, the Potency result in assay [1], in [2], in assay [3], in assay [5], in assay [6] and in assay [7] was “inactive” each time. Also, the Potency result in [8], in assay [9] and in assay [10] was “inactive” throughout.

Consider `COC(=O)CCC(=O)CN`, for which the Potency result in assay [1], in [2], in assay [3], in assay [5], in assay [6] and in [7] was “inactive” in each case. In addition, the Potency entry in assay [8], in assay [9] and in [10] was “inactive” in each case.

As for `CCNC(=O)[C@@H]1CCCN1C(=O)[C@H](CCCN=C(N)N)NC(=O)[C@H](CC(C)C)NC(=O)[C@@H](Cc1c[nH]c2ccccc12)NC(=O)[C@H](Cc1ccc(O)cc1)NC(=O)[C@H](CO)NC(=O)[C@H](Cc1c[nH]c2ccccc12)NC(=O)[C@H](Cc1cnc[nH]1)NC(=O)[C@@H]1CCC(=O)N1`, the Potency was 8.49 µM (active) in assay [1]; 4.78 µM (active) in [2]; 5.62 µM (active) in [3]; 0.953 µM (active) in assay [4]; 0.953 µM (active) in assay [5]; 1.69 µM (active) in assay [6]. The Potency in assay [7] was 3.16 µM (active); in assay [8] it was 1.12 µM (active); in assay [9] it was 8.91 µM (active); in [10] it was 2.39 µM (active).

For `CC(C(=O)O)c1ccc(N2Cc3ccccc3C2=O)cc1` (configuration not stated), the Potency result in assay [1], in [2], in [3], in [4], in assay [5] and in assay [6] was “inactive” throughout. The Potency entry in assay [7], in assay [8], in [9] and in assay [10] was “inactive” in each case.

Turning to `CO[C@H]1C[C@@H]2CC[C@@H](C)[C@@](O)(O2)C(=O)C(=O)N2CCCC[C@H]2C(=O)O[C@H]([C@H](C)C[C@@H]2CC[C@@H](OCCO)[C@H](OC)C2)CC(=O)[C@H](C)/C=C(\C)[C@@H](O)[C@@H](OC)C(=O)[C@H](C)C[C@H](C)/C=C/C=C/C=C/1C`, the Potency in assay [1] was 4.78 µM (active); in assay [2], 1.51 µM (active); in assay [3], 1.41 µM (active); in [4], 1.69 µM (active); in assay [5] it was 1.69 µM (active); in [6], 1.51 µM (active). Also, the Potency in assay [7] is 0.891 µM (active); in [8], 1.78 µM (active); in assay [10] it was 1.69 µM (active).

Take `CCCCCCCCCCCCCCCC(=O)OCC(COC(=O)CCCCCCCCCCCCCCC)OC(=O)CCCCCCCCCCCCCCC`: the Potency entry in [1], in assay [2], in assay [3], in assay [4], in [5] and in assay [6] was “inactive” each time. The Potency entry in [7], in [8], in assay [9] and in assay [10] was “inactive” in each case.

As to `CN1C(=O)CN2CCc3ccccc3C2c2cc(Cl)ccc21` (configuration not stated), the Potency result in [1], in [2], in [3], in assay [7] and in [9] was “inactive” in each case. Also, the Potency in assay [5] was 6.01 µM (active).

For the compound `C=CCSSSCC=C`, the Potency entry in assay [1], in assay [2], in assay [3], in assay [4], in [5] and in assay [6] was “inactive” each time. The Potency entry in assay [7], in assay [8], in [9] and in assay [10] was “inactive” in each case.

With `CCCC(=O)Nc1ncnc2c1ncn2C1OC2COP(=O)(O)OC2C1OC(=O)CCC` (configuration not stated), the Potency result in assay [1], in assay [2], in assay [3], in assay [4], in assay [5] and in assay [6] was “inactive” throughout. Also, the Potency entry in assay [7], in [8], in assay [9] and in assay [10] was “inactive” throughout.

Take `CC(C)N=c1cc2n(-c3ccc(Cl)cc3)c3ccccc3nc-2cc1Nc1ccc(Cl)cc1`: the Potency entry in [1], in [3], in assay [5], in assay [6], in assay [7] and in assay [8] was “inactive” each time. In addition, the Potency result in [9] and in assay [10] was “inactive” in each case. Moreover, the Potency in assay [2] is 1.81 µM (active).

Take `CC(=O)N[C@@H](CC(=O)O)C(=O)N[C@@H](CCC(=O)O)C(=O)O` (Ac-Asp-Glu-OH): the Potency entry in assay [1], in assay [2], in assay [3], in assay [4], in assay [5] and in assay [6] was “inactive” each time. For the same compound, the Potency entry in assay [7], in assay [8], in assay [9] and in assay [10] was “inactive” in each case.

As for `CCCC(=O)O[C@]1(C(=O)CCl)[C@H](C)C[C@@H]2[C@H]3CCC4=CC(=O)C=C[C@]4(C)[C@@]3(F)C(=O)C[C@@]21C`, the Potency was 1.9 µM (active) in [1]; 1.51 µM (active) in assay [2]; 0.891 µM (active) in [3]; 6.01 µM (active) in assay [4]; 6.75 µM (active) in [5]; 4.26 µM (active) in [6]. The Potency in assay [7] was 3.16 µM (active); in assay [8], 2.51 µM (active); in assay [9], 7.94 µM (active); in [10], 2.39 µM (active).

Take `O=S(=O)(O)O`: the Potency entry in assay [1], in [2], in assay [3], in assay [4], in [5] and in assay [6] was “inactive” in each case. In addition, the Potency result in [7], in assay [8], in assay [9] and in [10] was “inactive” each time.

With `CO[C@H](C(=O)[C@@H](O)[C@@H](C)O)C1Cc2cc3cc(O[C@H]4C[C@@H](O[C@H]5C[C@@H](O)[C@H](O)[C@@H](C)O5)[C@@H](O)[C@@H](C)O4)c(C)c(O)c3c(O)c2C(=O)[C@H]1O[C@H]1C[C@@H](O[C@H]2C[C@@H](O[C@H]3C[C@](C)(O)[C@H](O)[C@@H](C)O3)[C@H](O)[C@@H](C)O2)[C@H](O)[C@@H](C)O1` (some centres not stated), the Potency in assay [1] is 1.69 µM (active); in assay [2], 0.151 µM (active); in assay [3], 0.112 µM (active); in [4] it was 0.601 µM (active); in assay [5], 0.675 µM (active); in [6], 2.39 µM (active). Further, the Potency in assay [7] was 0.0891 µM (active); in [8] it was 0.126 µM (active); in assay [9], 0.562 µM (active); in assay [10] it was 0.675 µM (active).

For the compound `C[C@H]1C[C@H]2[C@@H]3CCC4=CC(=O)C=C[C@]4(C)[C@@]3(F)[C@@H](O)C[C@]2(C)[C@@]1(O)C(=O)CO`, the Potency result in [1], in assay [2], in [3], in assay [4], in assay [5] and in assay [6] was “inactive” in each case. Also, the Potency result in [7], in [8], in assay [9] and in assay [10] was “inactive” each time.

Consider `CC(O)CO` (configuration not stated), for which the Potency entry in assay [1], in assay [2], in assay [3], in [4], in [5] and in assay [6] was “inactive” in each case. Further, the Potency result in assay [7], in [8], in [9] and in assay [10] was “inactive” each time.
